Screens: PubChem, Sanford-Burnham Center for Chemical Genomics
Most compounds without a hit are left out; they make up all but 2.6% or so of the library.
A3A deaminase: human APOBEC3A DNA deaminase inhibition | actives 0.41% (n = 330,000) | recombinant A3A, FAM/TAMRA ssDNA deamination fluorescence | AID 493011 | P31941 | inhibition, % at 20 µM;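 active = at least 40% inhibition at 20 µM here, with at most 30% in a related deaminase screen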;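 also: plate controls were A3A with DMSO for no effect and wells lacking A3A enzyme for full effect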
Target sequence (P31941 whole entry, looked up): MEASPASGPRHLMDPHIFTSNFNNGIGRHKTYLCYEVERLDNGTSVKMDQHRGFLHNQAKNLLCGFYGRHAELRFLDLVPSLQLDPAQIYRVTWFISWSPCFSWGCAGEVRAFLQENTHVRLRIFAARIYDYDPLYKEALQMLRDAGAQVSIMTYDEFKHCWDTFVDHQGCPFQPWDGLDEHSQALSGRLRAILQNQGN
PHOSPHO1 block: inhibitors of human PHOSPHO1 phosphatase | Q8TCT1 | recombinant PHOSPHO1, absorbance phosphatase assay | inhibition, % at 13.3 µM | actives 1.1% (n = 290,000) | AID 1565; in the data active = inhibition above about 60%
PABP1 MLLE inh: blocks PAM2 peptide binding to the PABP1 MLLE domain; GST-MLLE / FITC-PAM2 fluorescence polarization; inhibition, % at 20 µM; actives 0.36% (n = 360,000); AID 588489; in the data active = inhibition above about 35%, passing the limit was not always enough;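 also: plate controls were DMSO wells with GST-MLLE for no effect and wells lacking GST-MLLE protein for full effect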
PABP FP inh: blocks human PABP binding to poly(A) RNA. P11940. fluorescence polarization. calls only at 35 µM. actives 1% (n = 290,000). AID 2014;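 also: calls also rest on retests at 20 µM and on dose response follow-up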
eIF4H inh: inhibitors of RNA binding by human eIF4H; eIF4H fluorescence polarization binding assay; actives 0.94% (n = 290,000); AID 2012; inhibition, % at 35 µM; Q15056;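 also: calls also rest on retests at 20 µM and on dose response follow-up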
APOBEC3G inh: APOBEC3G (human) deaminase inhibition; recombinant A3G, ssDNA deamination FAM/TAMRA fluorescence; AID 493012; inhibition, % at 20 µM; actives 0.28% (n = 330,000);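 active = inhibition of at least 40% at 20 µM, with no more than 30% in the related APOBEC3A deaminase screen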;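 also: plate controls were DMSO wells with A3G for no effect and wells lacking A3G enzyme for full effect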
Target sequence (Q9HC16 whole entry, looked up): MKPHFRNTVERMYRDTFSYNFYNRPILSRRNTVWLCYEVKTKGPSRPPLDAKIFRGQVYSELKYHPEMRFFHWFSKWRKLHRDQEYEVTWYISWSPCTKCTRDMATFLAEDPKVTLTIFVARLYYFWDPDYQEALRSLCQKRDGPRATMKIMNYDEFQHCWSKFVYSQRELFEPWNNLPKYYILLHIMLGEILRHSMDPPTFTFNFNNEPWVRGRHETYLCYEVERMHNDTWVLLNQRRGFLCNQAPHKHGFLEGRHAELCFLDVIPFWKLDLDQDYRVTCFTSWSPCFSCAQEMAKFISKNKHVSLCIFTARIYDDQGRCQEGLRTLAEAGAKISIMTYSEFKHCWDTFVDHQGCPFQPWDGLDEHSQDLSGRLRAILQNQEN
Active calls of the source: *. Unless noted, no rule for the calls is given here.

Results for CCn1c(=O)[nH]c2cc(Cl)c(Cl)cc21 ?
A3A deaminase: -4.7; PABP1 MLLE inh: -4.5; APOBEC3G inh: -7.6

Results for C=CCn1nnc2sc3c(c2c1=O)CCC(C)C3 (stereo unspecified) ?
A3A deaminase: -0.6; PHOSPHO1 block: 2.4; PABP1 MLLE inh: -9.2; PABP FP inh: inactive; eIF4H inh: -2.6; APOBEC3G inh: -1.1

What do the screens show for `COCCn1c(C)cc(C(=O)COc2ccc(C)nc2[N+](=O)[O-])c1C`?
A3A deaminase: 7.6; PHOSPHO1 block: 15.9; PABP1 MLLE inh: -15.5; PABP FP inh: inactive; eIF4H inh: 115.4*; APOBEC3G inh: 9.6

How did Cc1ccc(CNC(=O)CN2C(=O)NC(C)(c3cccc(Br)c3)C2=O)cc1 (stereo unspecified) do in these assays?
A3A deaminase: -4.5; PHOSPHO1 block: 37.3; PABP1 MLLE inh: 0.9; PABP FP inh: inactive; eIF4H inh: -12.9; APOBEC3G inh: -4.5

What do the screens show for `O=C(CSc1nnc(-c2ccc(OC(F)F)cc2)o1)NC(=O)NCc1ccco1`?
A3A deaminase: 35.7; PHOSPHO1 block: 73.7*; PABP1 MLLE inh: -128.8; PABP FP inh: inactive; eIF4H inh: 65.9*; APOBEC3G inh: 21.8

What do the screens show for `CCCCNS(=O)(=O)c1ccc2nc(SCC(=O)c3ccc(C#N)cc3)[nH]c2c1`?
A3A deaminase: -10.8; PHOSPHO1 block: 99.0*; PABP1 MLLE inh: -48.4; PABP FP inh: inactive; eIF4H inh: -14.2; APOBEC3G inh: -6.1

How did NC(=O)[C@@H]1CCCNc2c(F)cc([N+](=O)[O-])cc2C(=O)N[C@@H](CCC(=O)O)C(=O)N[C@@H](CO)C(=O)N1 do in these assays?
A3A deaminase: -7.5; PHOSPHO1 block: -3.7; PABP1 MLLE inh: -8.2; PABP FP inh: inactive; eIF4H inh: 3.7; APOBEC3G inh: -9.8

How did Cc1cccc2cncc(OCc3nnc(SC(F)F)n3C)c12 do in these assays?
A3A deaminase: 3.9; PHOSPHO1 block: 35.7; PABP1 MLLE inh: -0.4; PABP FP inh: inactive; eIF4H inh: -3.0; APOBEC3G inh: -2.3

Results for N#Cc1c(N2CCCC(O)C2)nc(N)c2c(N)nc3c(c12)CC(=O)N3C12CC3CC(CC(C3)C1)C2 (stereo unspecified) ?
A3A deaminase: -0.5; PHOSPHO1 block: 19.1; PABP1 MLLE inh: -42.4; PABP FP inh: active; eIF4H inh: 90.7*; APOBEC3G inh: -2.5

Results for Cc1cc(NC(=O)COc2ccc3ccccc3c2Br)no1 ?
A3A deaminase: 2.0; PABP1 MLLE inh: -13.8; APOBEC3G inh: -5.7

How did Cc1ccc(NC(=O)CC2SC3=NCCN3C2=O)cc1 (stereo unspecified) do in these assays?
A3A deaminase: 2.9; PHOSPHO1 block: 12.6; PABP1 MLLE inh: 43.8*; PABP FP inh: inactive; eIF4H inh: -2.1; APOBEC3G inh: 10.2

What do the screens show for `CCOC(=O)c1nn(-c2ccccc2)c(=O)c2c(N)scc12`?
A3A deaminase: 4.8; PHOSPHO1 block: 24.9; PABP1 MLLE inh: 18.8; PABP FP inh: inactive; eIF4H inh: -6.6; APOBEC3G inh: 34.4

What do the screens show for `Cc1ccc(N2CCN(C(=S)c3ccc(N(C)C)cc3)CC2)cc1`?
A3A deaminase: -5.6; PHOSPHO1 block: 65.8*; PABP1 MLLE inh: 13.3; PABP FP inh: inactive; eIF4H inh: -11.0; APOBEC3G inh: 1.3

What do the screens show for `O=C1S/C(=C\c2ccc(N3CCOCC3)o2)C(=O)N1Cc1c(F)cccc1Cl`?
A3A deaminase: -13.4; PHOSPHO1 block: 10.0; PABP1 MLLE inh: inactive; PABP FP inh: inactive; eIF4H inh: 24.2; APOBEC3G inh: -12.5

What do the screens show for `c1ccc2c(-c3nnc(SCc4cn5ccccc5n4)o3)c[nH]c2c1`?
A3A deaminase: -18.3; PHOSPHO1 block: 85.0*; PABP1 MLLE inh: -128.0; PABP FP inh: inactive; eIF4H inh: 6.9; APOBEC3G inh: -5.1

Results for CC(C)c1nnc(N2C(=O)c3oc4ccccc4c(=O)c3C2c2ccco2)s1 (stereo unspecified) ?
A3A deaminase: -1.2; PHOSPHO1 block: -5.8; PABP1 MLLE inh: -34.6; PABP FP inh: inactive; eIF4H inh: 3.2; APOBEC3G inh: -3.8

Results for Cc1ccc(OS(=O)(=O)c2ccccc2)c(/C=N/N=C2\NC(=O)C(C)S2)c1 (stereo unspecified) ?
A3A deaminase: 3.7; PHOSPHO1 block: -17.4; PABP1 MLLE inh: -0.3; PABP FP inh: inactive; eIF4H inh: -4.7; APOBEC3G inh: 2.0

What do the screens show for `CCCc1cc(=O)oc2cc(OCC(=O)NC(Cc3c[nH]c4ccc(O)cc34)C(=O)O)c(Cl)cc12` (stereo unspecified)?
A3A deaminase: 2.0; PHOSPHO1 block: 2.7; PABP1 MLLE inh: -13.2; PABP FP inh: active; eIF4H inh: 52.0*; APOBEC3G inh: -4.5

How did CC(Sc1ccccn1)C(=O)NC1CCCC1 (stereo unspecified) do in these assays?
A3A deaminase: 0.0; PABP1 MLLE inh: 10.3; APOBEC3G inh: -0.8

What do the screens show for `COc1cc(/C=C2\SC(=O)N(CC(=O)Nc3cccc(C)c3)C2=O)cc([N+](=O)[O-])c1O`?
PHOSPHO1 block: 62.2*; PABP1 MLLE inh: -0.6; PABP FP inh: inactive; eIF4H inh: 15.4

Results for Cc1ccc(C)c(NC(=O)CN(C)C(=O)c2ccc3c(=O)n4c(nc3c2)CCC4)c1 ?
A3A deaminase: -2.6; PABP1 MLLE inh: -1.6; APOBEC3G inh: -3.2

Results for Nc1ncnc2oc(-c3ccco3)c(-c3ccco3)c12 ?
A3A deaminase: 83.9; PHOSPHO1 block: 13.2; PABP1 MLLE inh: 21.0; PABP FP inh: active; eIF4H inh: 104.3*; APOBEC3G inh: 84.1

How did N=C(N)SCP(=O)(c1ccccc1)c1ccccc1 do in these assays?
A3A deaminase: -1.2; PHOSPHO1 block: 23.9; PABP1 MLLE inh: 37.9*; PABP FP inh: inactive; eIF4H inh: 5.8; APOBEC3G inh: -2.2

What do the screens show for `CCOc1ccccc1N1Cc2cc(C)c(C)cc2C1`?
A3A deaminase: -0.9; PHOSPHO1 block: 26.2; PABP1 MLLE inh: -21.0; PABP FP inh: inactive; eIF4H inh: 2.7; APOBEC3G inh: -0.1

Results for CCOC(=O)C1(Cc2ccccc2C(F)(F)F)CCN(C2CCN(C(C)C)CC2)CC1 ?
A3A deaminase: -3.9; PHOSPHO1 block: 44.9; PABP1 MLLE inh: -1.7; PABP FP inh: inactive; eIF4H inh: 11.2; APOBEC3G inh: -8.2

How did CCOCc1cnc(C)nc1NCC(=O)c1c(C)n(C)c2ccc(OC)cc12 do in these assays?
PHOSPHO1 block: 92.3*; PABP1 MLLE inh: -137.0; PABP FP inh: inactive; eIF4H inh: -4.6

How did COCCN(C(=O)c1ccc(N2CCCC2=O)cc1)c1c(N)n(Cc2ccccc2)c(=O)[nH]c1=O do in these assays?
A3A deaminase: 15.4; PABP1 MLLE inh: -18.6; APOBEC3G inh: -3.8

What do the screens show for `COC(c1ccc(Cl)cc1)(c1ccc(Cl)cc1)C(Oc1nc(C)cc(C)n1)C(=O)O` (stereo unspecified)?
A3A deaminase: -2.9; PHOSPHO1 block: 49.9; PABP1 MLLE inh: 9.6; PABP FP inh: inactive; eIF4H inh: -11.4; APOBEC3G inh: -7.0
